Out of some 13,000 compounds screened, about 3,200 (25%) showed an effect of 50% or more. This is one part of the list.
tested on: P. falciparum stage V gametocytes; design: BacTiter-Glo ATP luminescence viability of purified stage V gametocytes in 384-well plates, per cent inhibition versus DMSO; details: 48 h, 5 µM; inhibitor

First: CCOCc1cnc(C)nc1CNC(=O)c1c(C)[nH]c2ccc(C)cc12 [TCMDC-125780]
Second: CCCCc1ccc2[nH]c(NC(=O)OC)nc2c1 [TCMDC-131798]
The “% Inhibition” value of the first is higher: 11.26% for the first, -12.96% for the second.

First: CCCc1cc(=O)oc2cc(OC)c(C(=O)CC(C)C)c(OC)c12 [TCMDC-138262]
Second: Cc1ccc(NC(=O)c2ccc3ncccc3c2)cc1OC1CCN(CCC(C)C)C1 (centres unmarked) [TCMDC-133980]
The “% Inhibition” value of the first is lower: -48.84% for the first, 9.414% for the second.

Compared with `Oc1cccc(-c2nc(-c3ccccc3)c(-c3ccc4oc5ccc(-c6[nH]c(-c7cccc(O)c7)nc6-c6ccccc6)cc5c4c3)[nH]2)c1` [TCMDC-124223], `Fc1ccc2[nH]c(-c3cccc(-c4ccc(CNCc5cnn(-c6ccccc6)n5)cc4)c3)nc2c1.O=C(O)C(F)(F)F` [TCMDC-132973] is lower in “% Inhibition” value: 14.59% for the first, -12.58% for the second.

First: CC(CN(C)C)C(=O)Nc1ccc(-c2ccc(-c3nc4ccc(C(F)(F)F)cc4[nH]3)cc2)cc1 (centres unmarked) [TCMDC-137113]
Second: O=C(CNC(=O)c1ccc(O)cc1)Nc1cccc(-c2cccc(-c3nc4ccc(C(F)(F)F)cc4[nH]3)c2)c1 [TCMDC-136816]
The “% Inhibition” value of the first is lower: -54.47% for the first, 11.2% for the second.

Going from `O=C(NCCN1CCCC1)c1cccc(-c2ccc(-c3nc4ccc(F)cc4[nH]3)cc2)c1` [TCMDC-132325] to `COc1ccc(-c2ccc(NC(=O)c3cccc(Cl)c3)cc2)cc1CN1CCN(C)CC1` [TCMDC-132526], the “% Inhibition” value rises from -16.55% to 82.79%.

First: CN(C)C(=S)NN=Cc1cccc(O)c1O [TCMDC-137879]
Second: NC(N)=NN=CC(=O)Nc1ccc(Cl)c(C(F)(F)F)c1 [TCMDC-137561]
The “% Inhibition” value of the first is higher: 23.09% for the first, 9.011% for the second.

Compared with `CC(=NNC(N)=O)C1=C(O)C(c2ccccc2)N(C2CCCCC2)C1=O` (centres unmarked) [TCMDC-131672], `O=C(NC1CCCCC1)c1csc(C2CCCN(C(=O)c3ccc(O)c(-c4cccc(C(F)(F)F)c4)c3)C2)n1` (centres unmarked) [TCMDC-140156] is higher in “% Inhibition” value: -9.176% for the first, 5.189% for the second.

Going from `Cc1cccc2nc(-c3cccc(-c4cccc(NC(=O)Cc5ccc[n+]([O-])c5)c4)c3)[nH]c12` [TCMDC-136992] to `COc1ccc(-c2cccc(NC(=O)c3cccc(Cl)c3)c2)cc1CN1CCN(C)CC1` [TCMDC-132617], the “% Inhibition” value rises from 24.81% to 28.66%.

First: COc1ccc(C(=O)NCCCCN2CCC(c3ccc4c(c3OC)CCCC4)CC2)cc1-c1ccc(C(F)(F)F)cc1 [TCMDC-138700]
Second: O=C(NCCCCN1CCC(c2ccc3c(c2OCCCO)CCCC3)CC1)c1ccc(-c2ccc(C(F)(F)F)cc2)c(CO)c1 [TCMDC-138741]
The “% Inhibition” value of the first is lower: -81.5% for the first, 72.16% for the second.

Going from `O=C(NCCCCN1CC=C(c2ccc3c(c2OCC2CC2)CCCC3)CC1)c1ccc(-c2ccc(C(F)(F)F)cc2)cc1` [TCMDC-138758] to `N#CCOc1c(C2CCN(CCCCNC(=O)c3ccc(-c4ccc(C(F)(F)F)cc4)cc3)CC2)ccc2c1CCCC2` [TCMDC-138769], the “% Inhibition” value rises from -36.04% to 92.11%.

First: O=C(NCCCCN1CCC(c2ccc3c(c2OCCN2CCCC2=O)CCCC3)CC1)c1ccc(-c2ccc(C(F)(F)F)cc2)cc1 [TCMDC-138773]
Second: O=C(NCCCCN1CCC(c2ccc3c(c2OCCN2CCCC2)CCCC3)CC1)c1ccc(-c2ccc(C(F)(F)F)cc2)cc1 [TCMDC-138768]
The “% Inhibition” value of the first is higher: 108.1% for the first, 107.4% for the second.

Going from `O=C(NCCCCN1CCC(c2ccc3c(c2OCCOCCO)CCCC3)CC1)c1ccc(-c2ccc(C(F)(F)F)cc2)cc1` [TCMDC-138762] to `O=C(NCCCCN1CCC(c2ccc3c(c2OCCO)CCCC3)CC1)c1ccc(-c2ccc(C(F)(F)F)cc2)cc1` [TCMDC-138714], the “% Inhibition” value rises from 96.11% to 98.87%.

Going from `Cc1cc(C2CCN(CCCCNC(=O)c3ccc(-c4ccc(C(F)(F)F)cc4)cc3)CC2)c(C)cc1OCC#N` [TCMDC-138799] to `CNC(=O)COc1cc(C)c(C2CCN(CCCCNC(=O)c3ccc(-c4ccc(C(F)(F)F)cc4)cc3)CC2)cc1C` [TCMDC-138846], the “% Inhibition” value rises from 37.57% to 42.45%.

Compared with `OC(c1ccccc1)C1CN(CCc2ccccc2)CCC1(O)c1ccccc1` (centres unmarked) [TCMDC-131287], `COc1cccc(CN2CCC(CCOC(c3ccccc3)c3ccccc3)CC2)c1O` [TCMDC-136041] is lower in “% Inhibition” value: -3.552% for the first, -8.929% for the second.

Compared with `O=C(/C=C/c1ccccc1Cl)Nc1ccc(Br)c(OCCN2CCN(CCN3CCOCC3)CC2)c1` [TCMDC-140958], `CCN1CCN(c2cc(C)c3cc(NC(=O)c4ccc(Br)o4)ccc3n2)CC1` [TCMDC-123600] is higher in “% Inhibition” value: -23.86% for the first, 1.193% for the second.

Going from `CC(=O)c1ccc(-c2cccc3c(CC(=O)Nc4ccc5nccc(N6CCN(C)CC6)c5c4)cccc23)cc1` [TCMDC-139271] to `COc1ccc(-c2ccc(NC(=O)c3ccc(Cl)cc3)cc2)cc1CN1CCN(C)CC1` [TCMDC-132512], the “% Inhibition” value rises from -10.77% to 92.99%.

Compared with `O=C(NCCCCN1CCC(c2ccc3c(c2OCCCO)CCCC3)CC1)c1ccc(-c2ccc(C(F)(F)F)cc2)cc1` [TCMDC-138743], `CC(=O)COc1c(C2CCN(CCCCNC(=O)c3ccc(-c4ccc(C(F)(F)F)cc4)cc3)CC2)ccc2c1CCCC2` [TCMDC-138738] is lower in “% Inhibition” value: 141.9% for the first, 105.6% for the second.

Going from `CCOC(=O)c1cc(C(=O)NCCCCN2CCC(c3cn(C)c4ccccc34)CC2)ccc1-c1ccc(C(F)(F)F)cc1` [TCMDC-138751] to `Cn1cc(C2CCN(CCCCNC(=O)c3ccc(-c4ccc(C(F)(F)F)cc4)c(CO)c3)CC2)c2ccccc21` [TCMDC-138748], the “% Inhibition” value rises from 1.206% to 65.02%.

Going from `O=C(NCCCCN1CCC(c2cccc3ccccc23)CC1)c1ccc(-c2ccc(C(F)(F)F)cn2)cc1` [TCMDC-138570] to `O=C(NCCCCN1CCC(c2ccc3c(c2OCC(O)c2ccc(Cl)cc2)CCCC3)CC1)c1ccc(-c2ccc(C(F)(F)F)cc2)cc1` (centres unmarked) [TCMDC-138749], the “% Inhibition” value rises from -25.01% to 115%.

First: O=C(NCCCCN1CCC(c2ccc3c(c2OCCO)CCCC3)CC1)c1sc(-c2ccc(C(F)(F)F)cc2)nc1CO [TCMDC-138776]
Second: O=C(NCCCCN1CCC(c2ccc3c(c2OCCO)CCCC3)CC1)c1ccc2oc(-c3ccc(C(F)(F)F)cc3)cc2c1 [TCMDC-138771]
The “% Inhibition” value of the first is lower: 39.12% for the first, 113.6% for the second.

Going from `O=C(NCCCCN1CCC(c2ccc3c(c2OCC2COCO2)CCCC3)CC1)c1ccc(-c2ccc(C(F)(F)F)cc2)cc1` (centres unmarked) [TCMDC-138770] to `COc1ccc(-c2ccc(NC(=O)c3ccc(Cl)cc3)cc2)cc1CN1CCC(O)CC1` [TCMDC-133337], the “% Inhibition” value falls from 14.16% to 0.3946%.

Compared with `CN1CCCc2ccc(NC(=O)c3cc(-c4ccc(Cl)cc4)cs3)cc2C1` [TCMDC-133946], `COc1ccc(-c2ccc(NC(=O)c3ccc(Cl)cc3)cc2)cc1CN1CCCN(C)CC1` [TCMDC-132510] is higher in “% Inhibition” value: 39.01% for the first, 104.3% for the second.

Compared with `CCN(CCCN1CCCCC1)c1nc(C)cc(Nc2ccc(Cl)cc2)n1` [TCMDC-137045], `COc1ccc(-c2cccc(NC(=O)c3ccc(Cl)cc3)c2)cc1CN1CCCN(C)CC1` [TCMDC-132602] is lower in “% Inhibition” value: 21.21% for the first, -35% for the second.

Going from `O=C(Nc1ccc2c(c1)OCO2)NC1CCN(c2ccnc(NCc3ccc(F)cc3)n2)CC1` [TCMDC-133635] to `O=C(Nc1ccc(CCNC2=NCCN2)cc1)Nc1ccc(CCNC2=NCCN2)cc1` [TCMDC-137205], the “% Inhibition” value falls from 26.57% to 10.33%.

Compared with `CCCC1N=C(N)N=C(N)N1c1ccc(OC)cc1` (centres unmarked) [TCMDC-131295], `CC1(C)N=C(N)N=C(N)N1OCCCNC(=O)c1ccc(C(=O)NCCCON2C(N)=NC(N)=NC2(C)C)cc1` [TCMDC-131677] is higher in “% Inhibition” value: -30.41% for the first, 3.216% for the second.

Compared with `CC(C)(C)OC(=O)Cn1cnc2cc(NC(=O)c3cc([N+](=O)[O-])cc([N+](=O)[O-])c3)ccc21` [TCMDC-131910], `O=C(Nc1cccc(CN2CCCN(Cc3ccc(O)cc3)CC2)c1)c1cc(F)cc(F)c1` [TCMDC-141881] is higher in “% Inhibition” value: -17.84% for the first, 2.179% for the second.

First: Cc1nc2ccc3ccc(CNc4ccc(C(=O)N[C@@H](CCC(=O)O)C(=O)N[C@@H](Cc5cccs5)C(=O)O)c(F)c4)cc3c2c(=O)[nH]1 [TCMDC-137819]
Second: CCCC(=O)Nc1ccc(OCCCN(Cc2ccccc2OC(F)(F)F)c2ccc(C#N)c(C(F)(F)F)c2)cc1 [TCMDC-135667]
The “% Inhibition” value of the first is lower: 7.673% for the first, 14.29% for the second.

First: CN1CCN(CC(O)CNC(=O)Nc2ccc(Br)cc2)CC1 (centres unmarked) [TCMDC-134635]
Second: COc1ccc(-c2ccc(NC(=O)c3ccc(C#N)cc3)cc2)cc1CN1CCN(C)CC1 [TCMDC-133336]
The “% Inhibition” value of the first is higher: 15.1% for the first, -18.08% for the second.

Compared with `NC(N)=Nc1nccc(NCc2ccccc2)n1` [TCMDC-141971], `O=C(/C=C/c1ccc(Cl)c(Cl)c1)NCCCCCN1CCC(NC(=O)NCCc2ccccc2)CC1` [TCMDC-135707] is lower in “% Inhibition” value: 14.91% for the first, -32.39% for the second.

Going from `N#Cc1ccc(N(CCOc2ccc3c(c2)CCC(=O)N3)Cc2ccccc2C(F)(F)F)cc1C(F)(F)F` [TCMDC-132801] to `COc1ccc(-c2ccc(CNC(=O)c3ccc(Cl)cc3)c(F)c2)cc1CN1CCCN(C)CC1` [TCMDC-133369], the “% Inhibition” value falls from 23.33% to -6.152%.

First: COc1cccc(-c2[nH]c3ccccc3c2CN2CCC(c3c(C)cccc3C)CC2)c1 [TCMDC-141630]
Second: COc1ccccc1-c1[nH]c2ccccc2c1CN1CCC(c2c(C)cccc2C)CC1 [TCMDC-141628]
The “% Inhibition” value of the first is lower: 29.07% for the first, 83.13% for the second.
